Rows were chosen to be rich in hits. Some 12% of all compounds tested hit in one or more screens of this group.
G9a block: qHTS Assay for Inhibitors of Histone Lysine Methyltransferase G9a; Histone-lysine N-methyltransferase EHMT2 (Homo sapiens), Q96KQ7; G9a H3K9 monomethylation, AlphaScreen, 2 h; Potency, µM (doses to about 102 µM), most hits filed as inhibitors; hit rate 8.8% among 350,000; further: nearly all actives have a fitted effect of over 75% in size
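G9a (20 nM) was preincubated 15 min with compound, then reacted 2 h at room temperature with 500 nM biotin-H3K9 peptide and 20 µM SAM. Monomethyl-H3K9 detected by AlphaScreen using anti-H3K9me1 antibody.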
JMJD2A Tudor inh: qHTS Assay for Inhibitors of JMJD2A-Tudor Domain; Lysine-specific demethylase 4A (Homo sapiens), O75164; Potency, µM (top dose mostly 114 µM), most hits filed as inhibitors; hit rate 4.4% among 390,000; AlphaScreen JMJD2A-Tudor / H3K4me3 peptide binding; further: nearly all actives have a fitted effect of over 50% in size
Sfp PPTase inh: qHTS Assay for Inhibitors of Bacillus subtilis Sfp phosphopantetheinyl transferase (PPTase); hit rate 3.5% among 310,000; 4'-phosphopantetheinyl transferase ffp (Bacillus subtilis), Q9F4F7; AID 1490, 2009; Potency, µM, most hits filed as inhibitors; Biochemical Sfp PPTase activity, qHTS;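 further: the enzyme is Sfp with the accession as filed and its product quenches rhodamine fluorescence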
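After 15 min at room temperature with compound, 15 nM Sfp received 5 uM rhodamine-CoA plus 12.5 uM BHQ-2-ybbR (50 mM Hepes pH 7.6, 10 mM MgCl2). Rate came from the fluorescence difference over 30 min, ex 525/em 598 nm.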
PLK1 PBD inh: qHTS for Inhibitors of PLK1-PDB (polo-like kinase 1 - polo-box domain): Primary Screen | Serine/threonine-protein kinase PLK1 (Homo sapiens), P53350 | Plk1 PBD binding of FITC phosphopeptide, fluorescence polarization | Potency, µM, hits mostly inhibitors | hit rate 2.8% among 360,000 | AID 720504, 2013; further: series mostly up to about 57 µM; nearly all actives have a fitted effect of over 65% in size
Target sequence (P53350 whole entry, looked up, the tested form may be a part): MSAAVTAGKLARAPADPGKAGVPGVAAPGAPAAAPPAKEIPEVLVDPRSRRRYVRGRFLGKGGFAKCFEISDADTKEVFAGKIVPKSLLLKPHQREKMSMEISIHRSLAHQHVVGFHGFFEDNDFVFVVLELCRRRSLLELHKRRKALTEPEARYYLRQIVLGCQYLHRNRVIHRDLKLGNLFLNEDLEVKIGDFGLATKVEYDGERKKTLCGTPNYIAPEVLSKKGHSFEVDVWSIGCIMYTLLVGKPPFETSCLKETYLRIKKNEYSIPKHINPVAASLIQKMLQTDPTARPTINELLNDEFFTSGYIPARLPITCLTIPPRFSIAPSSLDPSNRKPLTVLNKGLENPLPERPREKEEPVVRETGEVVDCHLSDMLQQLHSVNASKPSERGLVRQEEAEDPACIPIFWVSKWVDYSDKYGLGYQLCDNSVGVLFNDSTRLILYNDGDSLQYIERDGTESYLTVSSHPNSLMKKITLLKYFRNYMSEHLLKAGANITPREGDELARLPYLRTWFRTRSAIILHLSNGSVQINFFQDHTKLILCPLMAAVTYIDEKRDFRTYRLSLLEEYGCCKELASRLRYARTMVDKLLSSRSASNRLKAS
HP1b binding inh: HTS for Inhibitors of HP1-beta Chromodomain Interactions with Methylated Histone Tails; AID 540317, 2011; hit rate 0.56% among 390,000; Potency, µM (top dose mostly 114 µM), usual class: inhibitors; Chromobox protein homolog 1 (Homo sapiens), P83916; AlphaScreen HP1-beta / biotin-H3K9me3 peptide binding; further: nearly all actives have a fitted effect of over 70% in size
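AlphaScreen: HP1-beta (50 nM) preformed 30 min with biotin-H3(1-18)K9me3 peptide (50 nM) in PBS pH 7.4, 0.01% Tween-20. Compound added for 30 min at RT, then streptavidin donor/nickel chelate acceptor beads (10 ug/mL) for 30 min.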
BAZ2B block: qHTS Assay for Inhibitors of BAZ2B; Bromodomain adjacent to zinc finger domain protein 2B (Homo sapiens), Q9UIF8; Potency, µM (top dose mostly 114 µM), most hits filed as inhibitors; hit rate 4.4% among 360,000; AID 504333, 2011; AlphaScreen BAZ2B-H3K14Ac peptide displacement; further: nearly all actives have a fitted effect of over 60% in size
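BAZ2B (50 nM) with biotin-H3(5-23)K14Ac peptide (50 nM) in PBS pH 7.4, 0.01% Tween-20, preformed 30 min, then compound 30 min at room temperature; top concentration 110uM. AlphaScreen streptavidin donor/nickel chelate acceptor beads (10 ug/mL final), 20 min dark, signal read.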
A number is an active result; - = inactive; ? = inconclusive; . = no result given; [ ] = remark or other dose. The call rests on the fitted dose curve; in most records, active means well fitted curve in the direction sought with a large enough effect; inconclusive means small, poorly fitted or top-dose-only effect, or another doubt; inactive means no such curve, though single readings can be large; an effect the other way counts as inactive or inconclusive.

SMILES | G9a block | JMJD2A Tudor inh | Sfp PPTase inh | PLK1 PBD inh | HP1b binding inh | BAZ2B block
COc1ccc(CCNCc2ccc(Br)cc2)cc1OC | - | 20µM | - | - | ? | 50µM
O=[N+]([O-])c1ccc(N2CCCC(C(F)(F)F)C2)c2ccncc12 (configuration not stated) | 50µM | ? | - | - | ? | ?
CCCCC/C=C\C/C=C\C/C=C\C/C=C\CCCC(=O)OC(CO)CO | - | . | - | . | . | .
O=C1NC(=O)C(=O)C(=O)N1 | . | . | 14µM | . | . | .
Cc1ccc2c(c1Cl)NC(C(=O)O)C1CC(Sc3ccccc3[N+](=O)[O-])C(Cl)C21 (configuration not stated) | . | 56µM | ? | 27µM | ? | 14µM
CCN(CC)C(=O)c1ccc(NC(=O)c2cccc(S(=O)(=O)N3CCN(Cc4ccccc4)CC3)c2)cc1 | -[12.7 µM] | - | . | - | - | -
Cc1cc(/C=C2\C(=O)NC(=O)N(c3ccccc3F)C2=O)c(C)n1-c1cc(C(=O)O)cc(C(=O)O)c1 | 10µM | 11µM | - | ? | 13µM | 28µM
CC(C)[C@H](NC(=O)[C@H](CC(=O)O)NC(=O)[C@H](Cc1ccccc1)NC(=O)[C@@H](C)NC(=O)[C@@H](N)Cc1ccc(O)cc1)C(=O)N[C@H](C(=O)NCC(N)=O)C(C)C | . | . | - | . | . | .
O=C(Oc1ccc2cc(Br)ccc2c1)N1CCCCCC1 | - | . | - | . | . | -
Cc1ccccc1CN1C(=O)CN=C(c2ccccc2)c2cc(Cl)ccc21 | - | - | . | . | - | -
COc1ccc(OC)c(CN2CCN(C(=O)Cc3ccccc3)CC2)c1 | 5µM | 18µM | - | - | ? | ?
COc1cc(OC)c(OC)cc1CNCCc1ccc(F)cc1 | . | 63µM | - | - | - | -
C[N+]1(C)CCCCC1COC(=O)C(O)(c1ccccc1)c1ccccc1 (configuration not stated) | -[12.7 µM] | . | - | . | . | .
Cc1cccn2c(=O)c(C=Nc3ccccc3)c(NCc3ccco3)nc12 | 50µM | - | 50µM | - | - | ?
O=C(Nc1cccnc1)C1CCN(S(=O)(=O)c2cccs2)CC1 | - | - | - | - | - | -
COc1ccc(N2C(=O)CC(N3CC=C(c4ccccc4)CC3)C2=O)cc1 (configuration not stated) | 10µM | - | - | - | - | -
CCc1ccc(N2C(=O)NC(=O)/C(=C\C=C\c3ccco3)C2=O)cc1 | - | - | 50µM | 1.3µM | - | 45µM
Cc1cc(C=C2C(=O)NC(=S)NC2=O)c(C)n1-c1ccc2c(c1)OCO2 | 11µM | ? | 45µM | 2.7µM | - | ?
NC(N)=NN=Cc1c(Cl)cccc1Cl | -[21.5 µM] | . | - | . | . | .
Fc1ccccc1N1CCN(Cc2c(F)cccc2F)CC1 | 1.4µM | 3.5µM | ? | - | ? | 32µM
CCC(C)N=Cc1c(O)n(-c2ccccc2)c(=O)[nH]c1=O (configuration not stated) | 10µM | - | - | 27µM | - | -
Cc1cc(/C=C2\C(=O)NC(=O)N(c3ccc(F)cc3)C2=O)c(C)n1-c1cccc(C(=O)O)c1 | 35µM | - | - | 17µM | - | -
C=C(CC1(C(C)NP(=O)(c2ccccc2)c2ccccc2)CC1)c1ccccc1 (configuration not stated) | . | . | - | . | . | .
Clc1ccc2c(c1)C(c1ccccc1)=NCc1nncn1-2 | -[12.7 µM] | . | - | . | . | .
CN(CCc1ccccc1)Cc1ccccc1[N+](=O)[O-] | ? | - | - | - | - | ?
SMILES | G9a block | JMJD2A Tudor inh | Sfp PPTase inh | PLK1 PBD inh | HP1b binding inh | BAZ2B block
Cc1cc(OC(=O)N(C)C)nn1C(=O)N(C)C | . | . | - | . | . | .
Cc1ccc(NP(=O)(c2ccccc2)c2nc3ccccc3s2)cc1 (configuration not stated) | 25µM | - | - | - | - | -
CCCCN1C(=O)/C(=C\c2ccco2)C(=O)N(CCc2ccccc2)C1=O | 32µM | ? | ? | 0.84µM | ? | 35µM
CCOc1ccc(CNCCc2ccc3c(c2)OCO3)cc1 | - | - | - | - | - | -
COc1cc2c(c(OC)c1OC)-c1ccc(O)c(=O)cc1[C@@H](NC(C)=O)CC2 | . | 56µM | - | - | - | .
N[C@@H](Cn1ccc(=O)[nH]c1=O)C(=O)O | 1.5µM | . | . | . | . | .
CC(=O)O[C@H]1CCC2C3CCC4=CC(=O)CCC4=C3C=C[C@@]21C (some centres not stated) | 45µM | ? | ? | ? | ? | -
Cc1cc(C=C2C(=O)NC(=O)NC2=O)c(C)n1-c1ccc2c(c1)OCO2 | ? | - | - | - | - | -
COc1cc(C=C2C(=O)NC(=O)NC2=O)ccc1O | -[12.7 µM] | - | ? | 21µM | - | -
Fc1ccc(CNCCc2ccc3c(c2)OCO3)cc1 | 50µM | 56µM | - | - | - | ?
CN1CCC(O)(c2ccc(Cl)cc2)C(C(=O)c2ccc(Cl)cc2)C1 (configuration not stated) | 10µM | - | - | 4.7µM | - | -
CN(CC(=O)O)C(=O)[C@H](Cc1ccccc1)NC(=O)[C@@H](CCCN=C(N)N)NC(=O)[C@@H](N)Cc1ccc(O)cc1 | . | . | - | . | . | .
CC[C@@H]1CN2CCc3cc(OC)c(OC)cc3[C@H]2C[C@@H]1C[C@@H]1NCCc2cc(O)c(OC)cc21 | -[21.5 µM] | . | - | . | . | .
COc1ccccc1N1CCN(Cc2ccc(F)cc2)CC1 | - | - | - | - | - | -
CC12NC(Cc3ccccc31)c1ccccc12 (configuration not stated) | - | . | - | . | . | .
CN1C(=O)C(=Cc2sc(=O)n(-c3ccccc3)c2N2CCCCC2)C(=O)N(C)C1=O | 50µM | - | - | - | - | ?
COc1ccc(O)c(C(C)(C)C)c1 | ? | - | - | - | - | -
CC1(C)C(=O)[C@@H]2OC2[C@@]2(C)C1CC(O)[C@]1(C)C2CC[C@@]2(C)C(c3ccoc3)OC(=O)C3OC312 (some centres not stated) | . | . | - | . | . | .
Clc1ccc(Cl)cc1 | - | . | - | . | . | .
COc1ccc(-n2c(/C=C\c3ccccc3F)nc3ccccc3c2=O)c(OC)c1 | - | - | . | . | - | -
CC1CCCC(C)N1C(=O)CSc1nnc(NC(=O)c2cccs2)s1 (configuration not stated) | 50µM | - | - | ? | - | -
CN1CCN(S(=O)(=O)c2cccc(C(=O)N3CCN(c4ccccc4F)CC3)c2)CC1 | 2µM | - | . | - | - | -

Screening data: PubChem, National Center for Advancing Translational Sciences (NCATS)
